Rows were chosen to be rich in hits. Some 7.3% of all compounds tested hit in one or more screens of this group.
Rab9 promoter act – activates the Rab9 promoter. AID 485297. Huh7 Rab9 promoter-luciferase reporter, luminescence, 24 h. hit rate 2.8% among 320,000. Potency, µM (series often up to 9.22 µM), for inactives: top-dose activation, negative = inhibition, usual class: activators; note: % of control where 0% means no effect; nearly all actives have a fitted effect of over 60% in size
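Using Huh7 cells stably transfected with Rab9 promoter–luciferase, compounds were incubated 24 h at 37 °C, 5% CO2; luciferase luminescence was read 10 min after reagent addition.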
FLuc modulator – counter-screen for miR-21 project: firefly luciferase inhibitors or activators; P08659; purified FLuc, Km substrates, luminescence inhibition; Potency, µM (doses to about 57.5 µM), for the others: at the highest dose activity change, negative = inhibition, actives largely listed as inhibitors; hit rate 6.9% among 360,000; AID 588342;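 note: plate controls were vehicle for no effect and reference inhibitor for full effect; nearly all actives have a fitted effect of over 55% in size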
Target sequence (P08659 whole entry, looked up): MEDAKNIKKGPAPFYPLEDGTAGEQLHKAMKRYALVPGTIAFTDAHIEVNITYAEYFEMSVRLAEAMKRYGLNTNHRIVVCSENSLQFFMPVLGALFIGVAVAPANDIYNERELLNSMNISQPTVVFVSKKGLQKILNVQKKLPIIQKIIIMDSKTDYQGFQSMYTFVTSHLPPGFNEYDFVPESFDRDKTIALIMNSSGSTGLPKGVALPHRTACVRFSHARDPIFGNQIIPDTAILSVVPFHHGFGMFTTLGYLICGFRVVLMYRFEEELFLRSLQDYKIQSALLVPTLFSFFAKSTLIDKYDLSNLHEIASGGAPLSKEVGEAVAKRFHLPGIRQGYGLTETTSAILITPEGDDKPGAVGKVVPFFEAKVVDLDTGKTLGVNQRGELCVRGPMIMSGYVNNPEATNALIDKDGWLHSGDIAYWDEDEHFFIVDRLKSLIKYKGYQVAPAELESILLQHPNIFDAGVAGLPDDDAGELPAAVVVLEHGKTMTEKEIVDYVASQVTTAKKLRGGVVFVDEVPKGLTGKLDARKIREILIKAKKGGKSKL
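Purified P. pyralis luciferase (10nM final) with 10uM D-luciferin and 10uM ATP (Km levels) in 50mM Tris acetate pH 7.5, 10mM Mg acetate, 0.01% Tween-20, 0.05% BSA; qHTS 6-point titration, ~60 µM downward; luminescence read.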
SMN2 splice up – SMN2 splice variant enhancement. Potency, µM (series often up to 46.1 µM), inactives show at the top dose activity change, positive = activation, usual class: activators. hit rate 2.8% among 210,000. HEK293 SMN2-luciferase splicing reporter, luminescence, 30-36 h; note: % of control where 0% means no effect; nearly all actives have a fitted effect of over 55% in size
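qHTS luciferase splicing reporter: luminescence rises when SMN2 exon 7 is included in transfected HEK293 cells. Compound exposure lasted 30-36 h at 37C, with 4.5 mM final sodium butyrate as control, followed by a ONE-Glo read.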
KinaseGlo FLuc – counter-screen: inhibitors of Kinase-Glo firefly luciferase | Q27757 | Kinase-Glo luciferase, ATP luminescence, 8 min | Potency, µM (titrated, usually from 38.3 µM), without a hit: at the highest dose activity change, negative = inhibition, hits mostly inhibitors | hit rate 0.28% among 200,000; note: % is set by controls: 0 for no effect and ±100 for the full control effect; nearly all actives have a fitted effect of over 60% in size
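Luminescence was the read-out, taken after 8-minute incubation at ambient temperature. Luciferase turned over luciferin with 10 uM ATP in imidazole pH 7.2 buffer containing KCl, MgCl2, Tween 20 and BSA.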
NPC1 promoter act – activators of NPC1 promoter; Huh7 NPC1 promoter luciferase reporter, 24 h; Potency, µM (top dose mostly 9.22 µM), for the others: at the top dose activation, actives largely listed as activators; hit rate 2.4% among 320,000; AID 485313; note: % of control where 0% means no effect; nearly all actives have a fitted effect of over 60% in size
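Quantitative HTS used a cell-based reporter: Huh7 cells stably bearing the NPC1 promoter upstream of luciferase were treated with compounds for 24 h, and promoter activation was read as luminescence.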
An asterisk follows results filed as active; ? = inconclusive; / = not tested or not shown; [ ] = dose if it differs, or a comment. Calls come from the whole dose curve; as a rule, active = well fitted curve in the direction sought with a large enough effect; inconclusive = small, poorly fitted or top-dose-only effect, or another doubt; inactive = no such curve, though single readings can be large; an effect the other way counts as inactive or inconclusive. Potency is the fitted concentration of half-maximal effect.

SMILES	Rab9 promoter act	FLuc modulator	SMN2 splice up	KinaseGlo FLuc	NPC1 promoter act
Nc1nc(Nc2ccccc2)nc2c1ncn2[C@@H]1O[C@H](CO)[C@H](O)[C@H]1O	/	/	24%	-1%	/
COc1cc(NC(=S)N2CCN(C/C=C/c3ccccc3)CC2)cc(OC)c1	-3%	1%	13%	2%	-1%
Cc1ccc(S(=O)(=O)CC(=O)c2ccc(C)c([N+](=O)[O-])c2)cc1	-7%	-10%	-8%	5%	-3%
COc1ccc(C(=O)Nc2cc3c4c(c2)C(C)C(=O)N4CCC3)cc1 (centres undefined)	20%	12µM*	/	/	10%
COc1ccc(C(=O)n2c(N)nc3ccccc32)cc1OC	2.5µM*	19µM*	/	/	2.8µM*
Cn1ccnc1SCC(=O)Nc1ccc2nc(SCC(=O)NC3CC3)sc2c1	?	19µM*	18%	-8%	?
CCN(C(=O)c1ccco1)c1nc(-c2ccc(OC)cc2)cs1	4µM*	12µM*	/	/	3.2µM*
CCOC(=O)c1cc2c(=O)n3ccccc3nc2n(CC2CCCO2)c1=NC(=O)c1ccc(OC)cc1OC (centres undefined)	/	-8%	5%	/	/
COc1cc(OC)c(C(=O)O/N=C(\N)c2ccccn2)cc1OC	14%	-4%	/	/	10%
CCCc1cc(NCc2ccccn2)n2c(nc3ccccc32)c1C#N	-10%	11µM*	-19%	-8%	-1%
CCn1c(-c2cc(-c3ccccc3)sc2N)n[nH]c1=S	-3%	-3%	/	/	24%
BrC(=C\c1ccccc1)/C=N/Nc1nc(N2CCOCC2)nc(N2CCOCC2)n1	-4%	2%	-12%[1.84 µM]	-3%	-4%
Nc1ccccc1SCC(=O)Nc1nccs1	-2%	-1%	/	4%	-7%
O=C(NCc1cccs1)c1nn(-c2ccccc2Cl)nc1CO	/	7%	-70%	/	/
Nc1ncnc(N)c1N=Nc1ccccc1	0%	-6%	/	/	20%
Cc1cccc(N(CC(=O)NCCSCc2ccccc2)S(=O)(=O)c2ccccc2)c1C	/	2%	-2%	/	/
CC(=O)Nc1ccc(/C=N/N2CCCCC2)cc1	4.5µM*	27µM*	14µM*	-3%	3.2µM*
O=C(COc1ccccc1)Nc1cccc(-c2ccc(N3CCOCC3)nn2)c1	1.3µM*	1.9µM*	/	/	1.8µM*
COc1cc(Cl)ccc1OCc1cc(C(=O)NCC(C)(C)N2CCOCC2)no1	29%	15µM*	/	/	23%
COc1ccc(OCCNC(=O)c2ccccc2Cl)cc1	-2%	-6%	/	/	0%
CCC(=O)N1CCc2cc(CNC(=O)C(CC)c3ccccc3)ccc21 (centres undefined)	/	7%	/	/	/
Cc1c(-c2ccc(OCc3ccccc3)cc2)nc2ccccc2c1C(=O)O	3%	21µM*	/	/	16%
Cc1cc(NC(=O)c2noc3c2CCCCC3)nn1Cc1ccc(Cl)cc1	-3%	13µM*	-34%	5%	-4%
Cc1oc2ccc(O)cc2c1C(=O)c1ccc([N+](=O)[O-])cc1	-1%	2%	-17%	3%	0%
CC(=O)Nc1cccc(-c2csc(Nc3ncccn3)n2)c1	1.6µM*	2.1µM*	3.5µM*	-8%	3.2µM*
SMILES	Rab9 promoter act	FLuc modulator	SMN2 splice up	KinaseGlo FLuc	NPC1 promoter act
Cc1ccc(OCC(=O)N/N=C\c2ccc(-c3cccc(C(=O)O)c3)o2)c(C)c1	13%	6.7µM*	29%	-1%	12%
O=c1[nH]c(=O)c2nc(-c3ccc(Cl)cc3)cnc2[nH]1	1%	17µM*	-5%	-2%	-2%
CCCCn1cnc2cc(NCc3ccncc3)ccc21	-4%	5%	-20%	0%	-4%
O=C(N/N=C/c1c(F)cccc1Cl)c1cc(C2CC2)[nH]n1	?	17µM*	/	/	?
CN(C)CCSCCO	/	/	-8%[9.22 µM]	-2%[7.66 µM]	/
O=C(NCCc1ccccc1)c1cc(-c2ccco2)on1	2.8µM*	6µM*	10µM*	1%	2.5µM*
CCOC(=O)c1ccccc1NC(=O)CSc1cn(CC(=O)N2CCOCC2)c2ccccc12	/	-9%	/	/	/
Cc1c(NC(=O)COC(=O)c2cc(-c3ccc(-c4ccccc4)cc3)nc3ccccc23)c(=O)n(-c2ccccc2)n1C	2.5µM*	0.85µM*	0.63µM*	1%	0.63µM*
CCOC(=O)N/C(N)=N/c1nc2ccccc2s1	3.2µM*	5.4µM*	11µM*	-2%	1.6µM*
Cc1ccsc1CN(C(=O)c1ccc(Br)cc1)C1CCS(=O)(=O)C1 (centres undefined)	/	4%	-12%	/	/
CCOC(=O)c1c(N)sc(C(=O)Nc2ccccc2)c1C	0.32µM*	1.2µM*	/	-29%	0.45µM*
c1ccc2c(c1)Cc1cc3ccccc3nc1-2	0.4µM*	0.95µM*	4µM*	10µM*	1.3µM*
CCCC(=O)Nc1cccc(-c2nc3ncccc3o2)c1	/	6%	3.5µM*	/	/
COc1ccc2c(c1)cc1c(=O)n(CC(=O)NC(C)C)nc(C)n12	/	-1%	-6%	/	/
CCc1ccccc1N1C(=O)C2C3C=CC(CC3)C2C1=O (centres undefined)	-11%	-3%	/	/	-2%
CCCCCOC(=O)c1[nH]c2c(c1C)C(=O)C(C(=O)OC)C(C)C2 (centres undefined)	?	11µM*	-5%	-3%	20%
CCc1ccc(NC(=O)C(C)n2nnc3sc(-c4ccccc4)cc3c2=O)cc1 (centres undefined)	/	-16%	10%	/	/
CN(C(=O)CSc1nc2ccccc2n1CC(=O)NCc1ccc(F)cc1)c1ccc(F)cc1	/	-10%	/	/	/
N#C/C(=C\N1CCNC1=S)C(=O)c1ccc2ccccc2c1	/	/	-1%[9.22 µM]	-5%[7.66 µM]	/
Cc1nc(N)sc1N=Nc1ccccc1C(F)(F)F	2.8µM*	12µM*	/	/	?
CCOC(=O)c1c(S(=O)(=O)N2CCC(C(=O)Nc3cccc(C#N)c3)CC2)c(C)n(C)c1C	/	-8%	/	/	/
CCCCCCC1CCC(C(=O)NC(C(=O)O)C(C)C)CC1 (centres undefined)	/	?	-7%	/	/
CCCCc1nc2cc(C(=O)N3CCCC3)ccc2o1	2.8µM*	?	/	/	?
COc1cc(NC(=O)CCc2c(C)n(C)c3cc(-c4ccccc4C)nn3c2=O)cc(OC)c1OC	/	-1%	/	/	/
COc1ccc(-c2cccc(NC(=O)c3ccco3)c2)nn1	2%	-18%	/	/	3%
SMILES	Rab9 promoter act	FLuc modulator	SMN2 splice up	KinaseGlo FLuc	NPC1 promoter act
CCOc1cc(C(=S)N2CCCC2)ccc1OCc1ccccc1	1%	3%	/	/	-1%
Cc1ccc(/C(N)=N/OC(=O)Cc2cccs2)cc1	?	9.5µM*	1%	-4%	?
O=C(NCC(c1ccco1)S(=O)(=O)c1ccc(Cl)cc1)c1ccccc1F (centres undefined)	/	-4%	/	/	/
C=CCNC(=O)C1CC(=O)N(c2ccc(OCc3ccc(F)cc3)cc2)C1 (centres undefined)	1.4µM*	7.6µM*	/	/	1.1µM*
COc1ccc(-c2cc(-c3ccccc3)nc(SCC(=O)Nc3nccs3)c2C#N)cc1	-4%	13µM*	/	/	-1%
Fc1cccc2sc(N3CCCCC3)nc12	?	19µM*	?	-4%	?
O=C(NCCNC(=O)c1ccccn1)c1ccc(Cl)cc1	6%	1%	/	/	6%
O=C(CSc1nnc(-c2cccnc2)n1Cc1ccco1)Nc1cccc(O)c1	0%	4%	/	/	2%
Cc1cc(OCc2nc(-c3cccnc3)no2)c(C)cc1Br	12%	6%	-3%	-2%	11%
O=c1oc(CCCO)cc2ccc(/C=C/c3cccc([N+](=O)[O-])c3)cc12	-6%	?	/	/	4µM*
